Measured values from PubChem BioAssay AID504832 (National Center for Advancing Translational Sciences (NCATS), 2011).
About 18,000 (5.8%) of roughly 310,000 compounds were called active. Roughly 22% stayed inconclusive and do not appear here. Calls follow the shape of the dose curve; as a rule, active = well fitted inhibition curve with a large enough effect; inconclusive = small, poorly fitted or top-dose-only effect, or another doubt; inactive = no such curve, though single readings can be large or run the other way. The full list was thinned out, with actives kept by preference.

Test: Primary qHTS for delayed death inhibitors of the malarial parasite plastid, 48 hour incubation
Conditions: P. falciparum luciferase growth in erythrocytes; series mostly up to 28.7 µM; activity change, negative = inhibition: at the top concentration
How it was run: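 First compound was added to culture medium, then infected red cells at 0.1% parasitemia and 2% hematocrit (final). After incubation at 37 C under 5% CO2, luciferase detection reagent was dispensed and light output recorded.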
% is scaled to controls: 0 for no effect and ±100 for the full control effect; potency is read from the fitted curve at half-maximal effect.

Structure (SMILES)	activity change, negative = inhibition	Potency
CCN(CC(=O)N1CCCC1)S(=O)(=O)c1ccc(F)cc1	78.3% (inactive)	–
Cc1ccc(OCC(=O)Nc2ccc3oc(=O)ccc3c2)cc1C	16.6% (inactive)	–
O=C(CSc1nc2ccccc2[nH]1)N/N=C/C=C\c1ccccc1[N+](=O)[O-]	7.14% (inactive)	–
CC(C)NC(=O)N1CCN(c2ccncc2S(=O)(=O)N2CCCCC2)CC1	-10.9% (inactive)	–
O=C(Cc1ccccc1)Nc1ccc(NC(=O)c2cccnc2)cc1	20% (inactive)	–
Cc1ccc(OCc2nc3ccccc3n2C)cc1	130% (inactive)	–
CCOC(=O)C1(Cc2cccc(OC)c2)CCCN(C(=O)CCSC)C1 (stereo not given)	-11.8% (inactive)	–
COc1ccccc1NC(=O)COC(=O)Cc1ccc(S(=O)(=O)N2CCCCC2)s1	11.4% (inactive)	–
CS(=O)(=O)N1CCN=C1SCc1ccc(F)cc1	-13.1% (inactive)	–
CCOC(=O)C1(Cc2cccc(OC)c2)CCN(Cc2csc(C(C)=O)c2)CC1	-14.8% (inactive)	–
CCOCc1c(C(=O)N2CCN(Cc3ccc(Br)s3)CC2)oc2ccccc12	–	13.1 µM (active)
COc1ccc(-c2cnc(SCCNC(=O)c3ccc4c(c3)OCO4)[nH]2)cc1	-5.01% (inactive)	–
COC(=O)Cc1ccc(Oc2ncc(C(F)(F)F)cc2Cl)cc1	33.3% (inactive)	–
O=C(c1ccc2nc(N3CCOCC3)sc2c1)N1CCN(c2ccc(Cl)cc2)CC1	9.24% (inactive)	–
NS(=O)(=O)c1ccc(CCNC(=O)COC(=O)COc2cccc(C(F)(F)F)c2)cc1	-11.2% (inactive)	–
COc1ccc2[nH]c(C)c(CCN(Cc3cccs3)C(=S)Nc3ccccc3OC)c2c1	–	11.7 µM (active)
COCCN(CCOC)c1nc(N)c2c(N)nc3c(c2c1C#N)CC(=O)N3Cc1ccc(Cl)cc1	–	1.65 µM (active)
COc1ccc(CNCCCO)cc1OC	3.57% (inactive)	–

Structure (SMILES)	activity change, negative = inhibition	Potency
COc1ccccc1N(C)S(=O)(=O)c1ccc(C(=O)NC2CCCCCC2)cc1	0% (inactive)	–
C=C1CCC(N(O)c2cc(C)on2)C(=C)CCC2C1CC2(C)C (stereo not given)	–	4.65 µM (active)
CC(/C=C/c1ccccc1)=N\NC(=O)C1CC1(C)c1ccccc1 (stereo not given)	–	11.7 µM (active)
CC(=O)c1ccc(NC(=O)CCNS(=O)(=O)c2cc(Br)cnc2N)cc1	5.08% (inactive)	–
COc1ccc(NS(=O)(=O)c2cccc(C(=O)NCCc3ccc(S(N)(=O)=O)cc3)c2)cc1	-22% (inactive)	–
CC(=O)Nc1ccc(S(=O)(=O)NC2Cc3ccccc3C2)cc1	-8.94% (inactive)	–
COc1ccccc1NC(=O)Nc1nnc(Cc2ccc(F)cc2)s1	-1.81% (inactive)	–
OC(CNCC1CCCO1)Cn1c2ccc(Br)cc2c2cc(Br)ccc21 (stereo not given)	–	0.586 µM (active)
O=S(=O)(c1cccs1)N1CCN(Cc2ccccc2)CC1	9.26% (inactive)	–
CCN(CC)c1ccc2oc(=O)c(C)nc2c1	–	1.47 µM (active)
O=C1c2cccc3cccc(c23)C(=O)N1CCCCCc1n[nH]c(=S)o1	-2.6% (inactive)	–
CCC(=O)Nc1ccccc1C(=O)N1CCN(Cc2ccccc2)CC1	-10.3% (inactive)	–
Cc1cc(C)n(S(=O)(=O)c2cccc([N+](=O)[O-])c2)n1	0.663% (inactive)	–
CCCN(C(=O)c1nc2nccc(C)n2n1)c1c(N)n(Cc2ccccc2)c(=O)[nH]c1=O	-14% (inactive)	–
CC(=O)c1ccc(NC(=O)C2CCCN2S(=O)(=O)c2cccs2)cc1 (stereo not given)	-16.3% (inactive)	–
CCOc1ccc(N(CC(=O)NCc2ccc(OC)cc2)S(=O)(=O)c2c(C)noc2C)cc1	-15.5% (inactive)	–
CCCOC(=O)c1cc2ccccc2oc1=O	-10.7% (inactive)	–
